Test results from PubChem BioAssay AID463173 (ICCB-Longwood Screening Facility, Harvard Medical School, 2010).
The campaign covered roughly 52,000 compounds. About 4,300 (8.3%) were called active. Many of the other results were omitted from the sample, so actives are more common in it than they were. Unmarked numbers belong to inactive results. No stated cut-off is given here; in the data, active means survival mostly below about 52% (no sharp cut-off); inactive means mostly above about 56%.

test system: DeltatarO mutant; test: S. aureus survival, RN4220 and DeltatarO strains – OD600, teichoic acid synthesis inhibitors, primary screen (AID 463173); details: S. aureus RN4220 wild type/DeltatarO growth, OD600, 18 h, hits give low values, screened at 18.75 µg/mL (by protocol)

Structure (SMILES)	survival
O=[N+]([O-])c1cc(-c2nc(-c3ccccc3)no2)ccc1NC1CCCCC1	75%
COc1ccc(CC(=O)N2CCc3cc(OC)c(OC)cc3C2COc2ccc(F)cc2)cc1 (stereo unspecified)	67%
Cc1ccc(S(=O)(=O)Cc2ccc(C(=O)NCCc3ccc(Cl)cc3)o2)cc1	56%
Cc1ccc(C)c(Cn2c3ccccc3c3cnn(CC(=O)NCC(C)c4ccccc4)c(=O)c32)c1 (stereo unspecified)	72%
Cc1ccc(NC(=O)c2oc3ccc4c(c3c2C)C(=O)CC(C)(C)O4)c(C)c1	83%
CNS(=O)(=O)c1cn(CC(=O)Nc2ccc(C)cc2C)cc1S(=O)(=O)NC	117%
O=C(CN1CCCC1)N1c2ccccc2Sc2ccccc21	88%
CC(C)CNC(=O)N1[C@H](c2cccs2)[C@@H](C)C(=O)[C@@H](C)[C@@H]1c1cccs1	54%
COc1ccc(Nc2c(-c3ccc(C)o3)nc3cc(C)ccn23)cc1	75%
COc1cc(NC(=O)CSc2nc(C)c(C(=O)Nc3ccccc3)c(-c3ccc(OC)c(OC)c3)c2C#N)c(OC)cc1Cl	61%
COc1ccccc1C(=O)Nc1cccc(OCc2cc(=O)n3c4c(sc3n2)CCCC4)c1	39% (active)
O=C(C1CCN(S(=O)(=O)c2ccc(Br)s2)CC1)N1CCN(c2cccc(Cl)c2)CC1	76%
COc1ccc(-c2nc3cccc(C)n3c2NC(C)(C)C)cc1O	109%
COC(=O)C(C#N)C(c1cccnc1)c1c(C)[nH][nH]c1=O (stereo unspecified)	90%
C=Cc1ccc(Cn2c(=O)cc(C)c3c(C)nn(-c4ccccc4)c32)cc1	17% (active)
CCN(CC)c1ccc(-c2nc(-c3ccccc3C)no2)cc1[N+](=O)[O-]	68%
NC(=O)Cn1cc(F)c(=O)[nH]c1=O	87%
O=C(O)C1C2C=CC(C2)C1C(=O)NCc1cccs1 (stereo unspecified)	83%
O=C(NCCCCc1ccccc1)c1nn(-c2ccccc2)nc1CO	58%
Cc1nn(-c2ccccc2)c2sc(C(=O)Nc3cccc(O)c3)cc12	5% (active)
CCCNC(=O)C1CCN(Cc2cc3ccccc3n2Cc2ccccc2)CC1	87%
COc1ccc(CNC(=O)CCCc2nnc3n(CCC(C)C)c(=O)c4sccc4n23)cc1	93%
Cc1ccc(SCC(=O)Nc2ccc3oc(-c4cccc(Cl)c4)nc3c2)cc1	72%

Structure (SMILES)	survival
Cc1nn(C(=O)c2ccc(Cl)cc2)c(C)c1Sc1ccc(Cl)cc1	51% (active)
CCOc1ccc(CNC(=O)c2cc3oc4ccccc4c3n2C)cc1	95%
CCc1ccccc1NC(=O)c1cc2nc(-c3ccc(OC)c(OC)c3)cc(C(F)(F)F)n2n1	52% (active)
Cc1cc(C)c2c(-n3cccc3)c(C(=O)NCC(C)c3ccccc3)sc2n1 (stereo unspecified)	86%
CC1Cc2ccccc2N1C(=O)c1cnsn1 (stereo unspecified)	97%
CCOC(=O)c1c(C)sc(-c2c(-c3cc(C)ccc3C)[nH]c3c2c(=O)n(C)c(=O)n3C)c1O	105%
CCOc1ccc(C(=O)Nc2nnc(SCc3cc(=O)c4cc(C)ccc4[nH]3)s2)cc1	91%
O=C(O)c1cc2ccccc2[nH]c1=O	107%
O=C(CC1Sc2ccc(C(F)(F)F)cc2NC1=O)Nc1ccc(Cl)c(C(F)(F)F)c1 (stereo unspecified)	22% (active)
CCN(C(=O)c1sc2cc(OC)ccc2c1Cl)c1ccccc1	0% (active)
COc1ccc(OCC(=O)OCc2cc(=O)n3nc(-c4cccs4)sc3n2)cc1	94%
CCOc1cc(C)c(C(C)C)cc1S(=O)(=O)n1ccnc1CC	-3% (active)
Cc1ccccc1CSc1nc2ccsc2c(=O)n1CCC(C)C	68%
Cn1c(=O)cc(SCC(=O)NCc2ccc(F)cc2)c2cc(Cl)ccc21	88%
COc1ccc2c(c1)CC(C(=O)NCCN1CCN(c3ccccc3F)CC1)CO2 (stereo unspecified)	47% (active)
CCCCCn1c(CCCNC(=O)c2ccc(Cl)cc2)nc2ccccc21	85%
CNC(=O)c1c(NC(=O)c2nc(SCc3ccc(C)cc3)ncc2Cl)sc2c1CCCC2	37% (active)
CCOC(=O)c1c(NC(=O)c2ccc(C)c(C)c2)sc2c1CCCCC2	2% (active)
CCCN(CCC)c1cc(C)nc2nc(-c3ccc(Cl)cc3)nn12	52%
COc1ccc(C(=O)Nc2ccc(C(=O)OCc3cc(=O)n4nc(C5CC5)sc4n3)cc2)cc1	-1% (active)
CCOc1ccc(OCC)c(Nc2nc3ccccc3c3nnc(C)n23)c1	91%
Cc1oc2cc3oc(=O)c(CC(=O)N4CCCCC4)c(C)c3cc2c1C	73%
O=C(Cn1c(=O)oc2cc(S(=O)(=O)N3CCCCCC3)ccc21)Nc1ccc(F)cc1F	84%

Structure (SMILES)	survival
COc1cc(C(=O)NC(c2ccc(Cl)cc2)c2cc(Cl)c3cccnc3c2O)cc(OC)c1OC (stereo unspecified)	85%
O=C(CC(c1ccccc1)c1ccccc1)N1CCN(c2ccccn2)CC1	72%
COc1ccc(-c2[nH]c3ccccc3c2SCCNC(=O)c2ccc(S(=O)(=O)N(C)C)cc2)cc1	67%
CC(C)Oc1ccc(C(=O)N2CCN(CCc3ccccn3)CC2)cc1	68%
Cc1cccc(NC(=O)c2oc3ccccc3c2NC(=O)c2cc(=O)c3ccccc3o2)c1	73%
CC(C)c1ccc(C2N=C(N)Nc3nc4ccccc4n32)cc1 (stereo unspecified)	101%
Cc1ccccc1CN1c2ccccc2-c2nc(SCC(=O)c3ccccc3)ncc2S1(=O)=O	102%
COCCn1c(C)cc(O)c(C(c2ccc(F)cc2)N2CCN(c3ccccc3)CC2)c1=O (stereo unspecified)	47% (active)
CN1CCSc2ccc(C(=O)NCc3ccccc3)cc21	67%
CCOC(=O)Cn1c(C2CC(=O)N(c3ccc(C)cc3)C2)nc2ccccc21 (stereo unspecified)	66%
Cc1ccc(C)c(NC(=O)CCn2cnnn2)c1	148%
O=C(Nc1ccc(F)cc1F)N1CCN(c2ccc(Cl)c(Cl)c2)CC1	48% (active)
Cc1cc(C)nc(N2CCCC(C)C2)n1 (stereo unspecified)	87%
O=C(Nc1ccc(S(=O)(=O)N2CCCCC2c2cccnc2)cc1)c1ccc(Br)cc1 (stereo unspecified)	92%
Cc1oc(-c2cccc(Cl)c2)nc1CSc1nncn2c1cc1occc12	103%
CCC1CCCCN1CCCNC(=O)CN1C(=O)c2cccnc2Oc2ccc(C)cc21 (stereo unspecified)	78%
CCn1c(NN)nc2sc3c(c2c1=O)CC(C)(C)OC3	104%
CCOC(=O)c1c(NC(=O)/C=C/c2ccc(OCC)cc2)sc(C)c1C	50%
CC(=O)c1ccc(NS(=O)(=O)c2ccc3[nH]c4c(c3c2)CCCC4)cc1	83%
Clc1ccccc1Cc1cn2cc(-c3ccccc3)nc2s1	63%
O=S(=O)(c1ccc(F)cc1)N1CCCCC1	86%
CC(C)NS(=O)(=O)c1cccs1	65%
COc1ccc(CCNC(=O)c2ccc3c(c2)N(Cc2cccc(Cl)c2)C(=O)c2ccccc2S3=O)cc1OC (stereo unspecified)	94%

Structure (SMILES)	survival
CCOC(=O)c1ccc(N2C(=O)c3[nH]nc(-c4ccccc4)c3C2c2ccc(C(C)C)cc2)cc1 (stereo unspecified)	105%
Cc1c(C)c2cc3c(c(C)c2oc1=O)OCN(CCc1ccc(F)cc1)C3	41% (active)
CCCC(=O)N(c1ccc2oc(-c3ccccc3)c(C(=O)OCC)c2c1)S(=O)(=O)c1ccc(C)cc1	140%
Cc1ccc(NC(=O)N2CCc3cc(S(=O)(=O)N4CCC(C)CC4)ccc32)cc1	96%
Cc1ccc(Cl)cc1-n1ncc2c(NCCC3=CCCCC3)ncnc21	91%
CNC(=O)c1c(NC(=O)c2ccc(S(=O)(=O)N3CCCC(C)C3)cc2)sc2c1CCC2 (stereo unspecified)	92%
CCOc1ccc(CNC(=O)Cn2c(=O)c3cccn3c3cccnc32)cc1	70%
C=CCNCc1cc2cc(OCC)ccc2[nH]c1=O	97%
Cc1cccc(C)c1NC(=O)c1cc2sccc2n1Cc1ccc(F)cc1	96%
Cn1c(=O)c2c(nc(SCC(=O)Nc3ccc(F)c(F)c3)n2Cc2ccccc2F)n(C)c1=O	111%
Cc1cccc2c1-c1sc(C(=O)NCCCN3CCN(c4ccccc4F)CC3)cc1CO2	63%
CCOc1ccc(CNC(=O)CCc2c(C)nn(-c3ccc(N4CCOCC4)nn3)c2C)cc1	72%
O=C(COCc1cc(-c2ccco2)on1)Nc1cccc(Cl)c1Cl	32% (active)
CC(C)C(=O)Nc1nnc(S(=O)(=O)N2CCc3ccccc32)s1	78%
CN(c1ccccc1)S(=O)(=O)c1nnc(NC(=O)c2ccco2)s1	47%
CC1=C(C(=O)OC2CCCCCC2)C(c2c(F)cccc2Cl)CC(=O)N1 (stereo unspecified)	57%
COc1ccc(CN(C(=O)c2ccc(OCC(C)C)cc2)C2CCS(=O)(=O)C2)cc1 (stereo unspecified)	93%
CN(C)c1ccc(C(=O)Nc2cccc(-c3nc4cccnc4s3)c2)cc1	49%
CCOC(=O)N1CCC2(CC1)OC(=O)C(C)=C2C(=O)NCc1ccc(C)cc1	70%
CCCCCn1c(-c2ccc(OC)c(OC)c2)nc2ccccc21	1% (active)
Cc1c[n+](CC(=O)c2ccccc2)c(C)cn1	101%
Cc1ccc(CNCC(C)O)s1 (stereo unspecified)	73%
